Bioassay records as filed in PubChem.
pPAFAH FP inh: pPAFAH enzyme inhibitors, primary screen, biochemical, fluorescence polarization, human; recombinant pPAFAH, FP-rhodamine probe fluorescence polarization; inhibition, % at 3.39 µM; 1.5% of 330,000 active; AID 463082, 2010;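 active = inhibition above the mean inhibition across the screen plus 3 SD, cut at about 25% in these data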;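 also: inhibitors block binding of the rhodamine activity-based probe so polarization drops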
PAFAH2 FP inh: PAFAH2 enzyme inhibitors, primary screen, biochemical, fluorescence polarization, human; 0.99% of 340,000 active; AID 492956, 2010; Platelet-activating factor acetylhydrolase 2, cytoplasmic (Homo sapiens), Q99487; recombinant PAFAH2, FP-rhodamine activity probe; inhibition, % at 3.39 µM;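 active = inhibition above the mean over all tested compounds plus 3 SD, cut at about 30% in these data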;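 also: inhibitors block probe labeling of enzyme so polarization drops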
PAFAH1B3 inh: PAFAH1B3 enzyme inhibitors, primary screen, biochemical, fluorescence polarization, human; recombinant PAFAH1B3, FP-rhodamine probe; inhibition, % at 3.39 µM; 0.28% of 340,000 active;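 active = inhibition above the screen-wide average of all tested compounds plus 3 SD, cut at about 25% in these data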
ZTA DNA inh: counter-screen for EBNA-1 inhibitors: inhibitors of Epstein-Barr virus ZTA; ZTA-DNA binding, fluorescence polarization; inhibition, % at 11 µM; 0.15% of 320,000 active; AID 2234; in the data active = inhibition above about 33%
Target sequence (P03206 whole entry, looked up): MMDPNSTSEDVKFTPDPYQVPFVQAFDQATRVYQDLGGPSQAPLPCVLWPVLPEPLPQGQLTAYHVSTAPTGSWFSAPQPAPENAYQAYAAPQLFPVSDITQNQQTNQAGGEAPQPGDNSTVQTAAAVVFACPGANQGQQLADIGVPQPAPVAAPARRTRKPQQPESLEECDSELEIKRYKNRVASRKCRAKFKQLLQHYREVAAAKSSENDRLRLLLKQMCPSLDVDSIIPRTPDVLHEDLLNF
PAFAH1B2 inh: PAFAH1B2 enzyme inhibitors, primary screen, biochemical, fluorescence polarization, human; Platelet-activating factor acetylhydrolase IB subunit alpha2 (Homo sapiens), P68402; recombinant PAFAH1B2, FP-rhodamine activity probe; inhibition, % at 3.39 µM; 1.2% of 340,000 active; AID 492953, 2010;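 active = inhibition above the mean of all tested compounds plus 3 SD, cut at about 24% in these data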
EBNA-1 inhibitor: EBNA-1 DNA-binding inhibitors, primary screen, biochemical, fluorescence polarization | inhibition, % at 14.8 µM | 0.34% of 300,000 active; in the data active = inhibition above about 28%
Of the large screens only hits and unclear results are named; the others gave an inactive call. This is a sample that favours compounds with a hit; in the whole collection about 2.9% have one here.

CCOC(=O)C(C)N1C(=O)S/C(=C\c2ccc(-c3ccccc3C(=O)O)o2)C1=O (configuration not stated)	pPAFAH FP inh 28
Cc1cc(SCC(=O)N/N=C/c2ccc(O)c(O)c2)nc2ccccc12	pPAFAH FP inh 27, PAFAH2 FP inh 32
CCOC(=O)c1ccc(Oc2nc(OC)nc(N(C)C)n2)cc1	none
Cc1onc(-c2ccccc2Cl)c1C(=O)Oc1cc(N)n(S(=O)(=O)c2ccc(F)cc2)n1	PAFAH1B2 inh 36
O=C(CSCc1ccc(Cl)cc1)Nc1nccs1	PAFAH1B2 inh 28
N=C1S/C(=C\c2ccco2)C(=O)N1c1ccc2c(c1)OCO2	pPAFAH FP inh 31.1
O=[N+]([O-])c1cc(C(F)(F)F)ccc1Sc1nccn1Cc1ccccc1	PAFAH1B2 inh 70
CCn1c(SCCN2CCOCC2)nc2c1c(=O)n(C)c(=O)n2C	none
Cc1c(Cc2ccccc2)c(=O)oc2c(C)c(OCC(=O)N[C@@H](Cc3ccccc3)C(=O)O)ccc12	pPAFAH FP inh 33
COc1cc(C[C@@H](C)[C@@H](C)Cc2ccc(O)c(OC)c2)ccc1O	PAFAH1B2 inh 27 (no result: ZTA DNA inh, EBNA-1 inhibitor)
COc1ccc(/C=N/N2C(=O)CSC2=S)cc1Br	pPAFAH FP inh 28.8
CCCCCCSc1ccc(-c2nc3ccc(C)cn3c2NCc2ccccc2)cc1OC	pPAFAH FP inh 26
O=C(NNS(=O)(=O)c1ccccc1)c1ccccc1-n1cccc1	none
O=C(CSc1nc2ccccc2s1)CSc1nc2ccccc2s1	pPAFAH FP inh 27
CC1CCN(c2cc(N3CCN(C(=O)c4ccc(F)c(F)c4)CC3)c([N+](=O)[O-])cc2F)CC1	none
O=c1oc(Cl)c(Cl)c2ccccc12	PAFAH2 FP inh 34.8
O=C(/C=C/c1ccccc1)OCCCCN=C1NS(=O)(=O)c2ccccc21	none
CCCCC[n+]1ccn(C2=C([O-])c3ccccc3C(=O)/C2=N\S(=O)(=O)c2ccccc2)c1	none
Oc1ccc(O)c(/C(=N/Nc2ccccc2)c2ccccc2)c1	pPAFAH FP inh 44 (no result: PAFAH2 FP inh, PAFAH1B3 inh, PAFAH1B2 inh)
Cc1c(Cc2ccccc2)c(=O)oc2cc(OCC(=O)NCC3CCC(C(=O)O)CC3)ccc12 (configuration not stated)	none
O=S(=O)(NCc1ccc(F)cc1)c1ccccc1Br	PAFAH1B2 inh 25 (no result: EBNA-1 inhibitor)
CC(C)c1[nH]nc2c1C(c1ccco1)C(C#N)=C(N)O2 (configuration not stated)	none
C#CCOCCOCCOCCNc1nc(N2CCN(C(=O)[C@H](Cc3cc4ccccc4[nH]3)n3cc([C@@H](N)C(C)CC)nn3)CC2)nc(N2CCN(C(=O)[C@H](Cc3cc4ccccc4[nH]3)n3cc([C@@H](N)Cc4ccc(O)cc4)nn3)CC2)n1 (some centres not stated)	ZTA DNA inh 55, EBNA-1 inhibitor 46 (no result: PAFAH2 FP inh, PAFAH1B3 inh, PAFAH1B2 inh)
O=c1oc(-c2cccs2)nc2sc3c(c12)CCCCC3	none
O=C(CSc1nc2ccccc2s1)Nc1cc(S(=O)(=O)N2CCOCC2)ccc1O	PAFAH2 FP inh 84, PAFAH1B2 inh 87
COC(=O)c1cc(=O)n(-c2ccc(C(F)(F)F)cc2)[nH]1	none
COc1ccc(CN2C(=NC(=O)COc3ccccc3)SC3CS(=O)(=O)CC32)cc1 (configuration not stated)	none
O=C1/C(=C\c2ccco2)SC(=S)N1C1CCCCC1	pPAFAH FP inh 33 (no result: PAFAH2 FP inh, PAFAH1B3 inh, PAFAH1B2 inh)
COc1ccc(CNC(=O)COC(=O)c2ccc(OCC3CCCO3)cc2)cc1 (configuration not stated)	none (no result: EBNA-1 inhibitor)
CSc1ccc(C(=O)C2CCCN(S(=O)(=O)c3c(C)noc3C)C2)cc1 (configuration not stated)	none
COc1ccc(NC(=O)C(CC(C)C)NC(=O)C2CCCCC2)c(OC)c1 (configuration not stated)	none
Cc1cc(=O)[nH]c(SCC(=O)C23CC4CC(CC(C4)C2)C3)c1C#N	PAFAH2 FP inh 49.0, PAFAH1B2 inh 63.1
OCCCn1c(CCNc2nc(-c3ccc(Cl)cc3)cs2)nc2cc(C(F)(F)F)ccc21	PAFAH1B2 inh 27
CCN(C(=O)COC(=O)c1ccc(OC)c(S(=O)(=O)N(C)Cc2ccccc2)c1)C1CCS(=O)(=O)C1 (configuration not stated)	none
O=C(COC(=O)CC(c1ccccc1)c1ccccc1)Nc1ccc(F)c(F)c1	none (no result: PAFAH2 FP inh, PAFAH1B3 inh, PAFAH1B2 inh)
CC1CCC2(CC1)OCC1(CCC3(COC4(CCC(C)CC4)OC3)C1=O)CO2 (configuration not stated)	none
